TbPYK inhibitor: inhibitors of Trypanosoma brucei pyruvate kinase. Q57TT1. TbPYK enzyme, Kinase-Glo Plus ATP luminescence, 45 min. Potency, µM (titrated, usually from 76.8 µM), for the others: at the top dose activity, negative = inhibition, actives largely listed as inhibitors. 410,000 compounds, 0.12% hits; active = well fitted curve in the direction sought with a large enough effect; inconclusive = small, poorly fitted or top-dose-only effect, or another doubt; inactive = no such curve, though single readings can be large; an effect the other way counts as inactive or inconclusive; also: potency is read from the fitted curve at half-maximal effect; % is scaled to controls: 0 for no effect and ±100 for the full control effect; nearly all actives have a fitted effect of over 50% in size
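ADP (130 uM final) triggers the TbPYK reaction after compound addition; incubation is 45 min at room temperature. Kinase-Glo Plus is then added and luminescence imaged. Normalized data are fitted to concentration-effect curves.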
CHX counter: counter-screen for Shiga toxin inhibitors: cycloheximide protein synthesis inhibition. max response, %. AID 2314. cell reporter, cycloheximide protein synthesis inhibition counterscreen. 300,000 compounds, 12% hits; in the data active = max response mostly above about 13%, no sharp cut-off; inactive = mostly below about 14%; also: read at 38.3 µM for the half of the compounds with a filed dose; 0% is about no effect
NS1 function inh: blocks influenza NS1 protein function | AID 2326 | Potency, µM (doses to about 46.1 µM), inactives show top-dose activity, positive = more growth | 270,000 compounds, 0.4% hits; also: potency is read from the fitted curve at half-maximal effect; actives are rising curves; nearly all actives have a fitted effect of over 50% in size
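A cell-based growth assay was used: compounds that relieve NS1-induced slow growth of budding yeast raise OD600. Assay medium was yeast nitrogen base with ammonium sulphate and -URA supplement, pH 6.0, with 2% galactose.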
Shiga inhibitor: inhibitors of Shiga toxin in Vero cells; Vero cells, Shiga toxin protein synthesis inhibition reporter; AID 2315; inhibition, % at 38.7 µM; 290,000 compounds, 9.2% hits; in the data active = inhibition mostly above about 28%, no sharp cut-off; inactive = mostly below about 43%; also: 0% is about no effect
LmPK inhibitor: LmPK (Leishmania mexicana) enzyme inhibition; purified LmPK, Kinase-Glo ATP luminescence, 1 h; 290,000 compounds, 0.37% hits; Potency, µM (titrated, usually from 57.5 µM), inactives show top-dose activity change, negative = inhibition, most hits filed as inhibitors; active = well fitted curve in the direction sought with a large enough effect; inconclusive = small, poorly fitted or top-dose-only effect, or another doubt; inactive = no such curve, though single readings can be large; an effect the other way counts as inactive or inconclusive; also: potency is read from the fitted curve at half-maximal effect; % is scaled to controls: 0 for no effect and ±100 for the full control effect
Target sequence (Q27686 whole entry, looked up): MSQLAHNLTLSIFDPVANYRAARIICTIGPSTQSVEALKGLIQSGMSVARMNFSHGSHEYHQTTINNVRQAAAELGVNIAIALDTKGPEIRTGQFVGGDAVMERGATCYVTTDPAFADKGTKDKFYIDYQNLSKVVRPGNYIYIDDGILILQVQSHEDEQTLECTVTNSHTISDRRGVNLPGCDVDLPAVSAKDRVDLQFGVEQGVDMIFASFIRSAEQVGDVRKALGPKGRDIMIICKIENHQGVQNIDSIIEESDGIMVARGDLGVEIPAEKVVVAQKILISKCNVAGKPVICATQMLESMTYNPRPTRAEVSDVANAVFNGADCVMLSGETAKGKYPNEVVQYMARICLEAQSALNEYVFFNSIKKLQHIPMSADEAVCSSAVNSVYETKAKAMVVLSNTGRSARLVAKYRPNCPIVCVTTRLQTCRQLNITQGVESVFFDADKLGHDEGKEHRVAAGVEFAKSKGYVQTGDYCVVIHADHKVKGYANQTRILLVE
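0.1 nM LmPK, 0.5 mM PEP, 0.1 mM ADP; 50 mM imidazole pH 7.2, 7 mM MgCl2, 50 mM KCl; 1 h RT. Kinase-Glo luminescence readout, normalized to no-enzyme (full inhibition) and uninhibited wells.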
SARS PLpro yeast: inhibitors of SARS-CoV papain-like protease in yeast. 330,000 compounds, 0.19% hits. Potency, µM (top dose mostly 32.9 µM), without a hit: top-dose activity, positive = growth rescue, actives largely listed as activators. S. cerevisiae expressing SARS-CoV PLpro, growth rescue; also: potency is read from the fitted curve at half-maximal effect; 0% is about no effect; nearly all actives have a fitted effect of over 55% in size
* marks the source's active call; other numbers are inactive results; ? = inconclusive; . = no result shown; + = active, no number; [ ] = remark or other dose. The entries come from a sample that favours hits as a whole. Unless noted, calls follow the shape of the full dose curve.

SMILES	TbPYK inhibitor	CHX counter	NS1 function inh	Shiga inhibitor	LmPK inhibitor	SARS PLpro yeast
O=C(O)c1ccccc1C(=O)Nc1ccc(-c2csc(-c3ccccc3)n2)cc1	-7%	54*	?	73*	-3%	8%
CC1CCN(c2ccc(C(=O)NCc3ccco3)cc2[N+](=O)[O-])CC1	-6%	22*	-45%	54*	0%	-57%
COc1ccc(C2=NC(c3ccccc3)CO2)cc1 (centres undefined)	.	56*	4%	96*	-8%	7%
CCc1ccc2c(c1)C1(C(=O)N2)N2CCCC2C(C(=O)c2ccc3ccccc3c2)C12C(=O)Nc1ccccc12 (centres undefined)	-11%	46*	-1%	65*	-7%	-15%
Cc1ccc(NC(=O)CSCc2ccco2)cc1	3%	23*	.	105*	-4%	-1%
Cc1nc2c(OCCOc3ccc(F)cc3)cccn2c1N(C)C(=O)CCC1CCCC1	1%	.	.	.	.	.
CC(=O)C(Cc1ccccc1)NC(=O)COC(=O)c1cccc(C)c1[N+](=O)[O-] (centres undefined)	-9%	.	.	.	.	1%
CCOc1ccc2nc(NC(=O)CSc3nnc(-c4ccncc4)n3CC3CCCO3)sc2c1 (centres undefined)	0%	27	-16%	84	0%	1%
C=CCn1c(O)c(C(C)=Nc2ccc(C(=O)OCC)cc2)c(=O)[nH]c1=O	-4%	7	-85%	43	2%	-1%
OCC[n+]1c2ccccc2nc2ccc(N3CCOCC3)cc21	-21%	-2	5%	15	16µM*	-3%
COc1ccccc1CNC(=O)Nc1cccs1	?	19*	9%	63	6%	-5%
O=C(c1ccco1)N1CCc2ccccc21	-3%	35*	.	66*	-17%	-2%
COc1ccc2ccccc2c1CNC(C)CCc1ccccc1 (centres undefined)	3%	-3	-9%	-3	1%	-3%
CCc1noc(-c2ccc(N(C)Cc3ccc(OC)cc3)c([N+](=O)[O-])c2)n1	-4%	.	.	.	.	.
COc1ccc(NC(=S)N/C(=N/CS(=O)(=O)c2ccccc2)c2ccccc2)cc1	-5%	35*	-3%	70*	-1%	-20%
COc1cc(NS(=O)(=O)c2ccc3c(c2)CCN3S(C)(=O)=O)cc(OC)c1	3%	.	.	.	.	.
Cc1ccc(C(=O)NCc2ccncc2)cc1S(=O)(=O)N1CCCCC1	3%	-1	4%	15	1%	-5%
COc1ccc2c(c1)-c1nc(NC(=O)c3ccco3)sc1CC2	-1%	49*	-4%	121*	0%	-74%
O=C(Nc1nnc(S(=O)(=O)N2CCOCC2)s1)c1ccccc1	-29%	11*	1%	22	-1%	6%
O=S(=O)(c1ccc(F)cc1)N1CCCc2ccccc21	.	31*	-23%	.	-3%	-8%
CC(=O)NC12CC3CC(C1)CC(C(=O)OCC(=O)c1cc(C)n(C)c1C)(C3)C2	-8%	.	.	.	.	-1%
CCCN(C(=O)c1cccs1)c1c(N)n(Cc2ccccc2)c(=O)[nH]c1=O	-7%	.	.	.	.	-4%
O=C(CN1CCOCC1)N/N=C/c1ccc(C(=O)O)cc1	-6%	53*	.	85*	1%	3%
COc1cc2cnc(-c3ccccc3)cc2cc1OC	-2%	.	.	.	.	-3%
COc1ccc(S(=O)(=O)N2CCCc3ccccc32)cc1OC	10%	33*	-80%	55*	8%	1%
SMILES	TbPYK inhibitor	CHX counter	NS1 function inh	Shiga inhibitor	LmPK inhibitor	SARS PLpro yeast
COc1ccc(-c2cnnc(N/N=C/c3ccc(O)cc3)n2)cc1	2%	30	.	31	-2%	0%
O=C(OCc1nnc(-c2ccccc2Br)o1)c1ccco1	-8%	.	.	.	.	1%
Cc1ccc(S(=O)(=O)Nc2nc(-c3ccccc3)cs2)cc1	-5%	-1	-14%	-9	4%	-3%
CCCCc1cc2c(cn1)=C(OC(=O)c1cccs1)C(C)(OC(=O)CC)C(=O)C=2 (centres undefined)	.	.	.	.	3%[11.5 µM]	.
CCOc1ccc(CNS(=O)(=O)c2ccc(-c3coc(C)n3)cc2)cc1OC	-6%	.	.	.	.	.
O=C1CC(O)(C(F)(F)F)Oc2c1ccc1ccccc21 (centres undefined)	0%	19*	-143%	79	4%	-8%
COc1cc(SC)ccc1C(=O)NC1CCCCC1	0%	36*	-43%	51	-1%	17%
COc1cc(C(C#N)N2CCC(c3ccccc3)=N2)ccc1O (centres undefined)	-8%	25*	-3%	91*	-1%	-1%
COc1ccccc1-n1c(-c2ccc(C)cc2)nc2ccccc2c1=O	3%	29*	-2%	48*	0%	0%
CC(=O)NC/C(C)=N\Nc1ccc([N+](=O)[O-])cc1	6%	10	.	3	5%	-15%
CCN(CC)c1ccc(/C=N/NC(=O)OC)c(O)c1	-7%	55*	-62%	64*	-5%	-23%
Cc1ccc(C=C2C=C(c3ccccc3)OC2=O)cc1	5%	.	.	.	.	.
COC(=O)N/N=C(\C)c1cccs1	-4%	11*	5%	17	4%	1%
Cc1ccc(-c2nc(Nc3cccc(C)c3)sc2CC(=O)O)cc1	-19%	27*	0%	55*	-5%	-2%
Cc1cccc2sc(NC(=O)C3CC3)nc12	-4%	23*	-18%	40*	-6%	.
Cc1ccc(NC(=O)[C@@H]2O[C@H](CO)[C@@H](O)[C@H]2O)cc1C(F)(F)F	1%	.	.	.	.	.
O=C(Nc1ccccc1F)c1ccc(-c2ccccc2)s1	-8%	.	.	.	.	.
COc1ccc(C(=O)N/N=C/C(Br)=C/c2ccccc2)cc1	1%	31*	-11%	60*	0%	-37%
Cc1cc2c(cc1C)NC(c1nc3ccccc3[nH]1)C1=C(CC(C)(C)CC1=O)N2 (centres undefined)	1%	3	-8%	-4	0%	5%
Cc1ccc2oc(C(=O)NCC(c3ccco3)N(C)C)c(C)c2c1 (centres undefined)	-7%	41*	-6%	75*	9%	2%
CN1C(=O)/C(=C/C=C2\SCCN2C)SC1=S	.	58*	11%	82*	-12%	-1%
CCc1ccc(N2C(=O)Cc3c2nc(N)c(C#N)c3N)cc1	-2%	23*	16%	114*	4%	-7%
N/C(=N\OC(=O)CC(c1ccccc1)c1ccccc1)c1cccnc1	1%	-2	-7%	10	1%	-1%
Cc1c(C(=O)N2CCN(c3ccc(F)cc3)CC2)sc2nc(-c3ccccc3)cn12	-1%	-2	-9%	2	2%	1%
O=C(Cc1ccccc1[N+](=O)[O-])NCc1ccccc1Cl	1%	55*	9%	95*	-2%	1%
O=C(c1ccco1)N1CCN(Cc2nnc(-c3ccccc3)o2)CC1	-8%	-3	-2%	-8	1%	?
COc1ccc(CCN2C(=O)c3oc4cc(C)cc(C)c4c(=O)c3C2c2ccc(F)cc2)cc1OC (centres undefined)	4%	.	.	.	.	.
